Data as given in PubChem BioAssay.
Activity calls are given as the source filed them.

How the values were obtained:
Albumin (Bos taurus) = Albumin (Bos taurus) (UniProt P02769); test: compounds binding labelled BSA control protein – biochemical, small-molecule microarray, Alexa647 label, 635/667 nm fluorescence, artefact control for SMM control protein annotation, profiling panel (AID 1118); conditions: BSA-A647 binding, fluorescence 635 nm, higher = more signal;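 note: score merges 667 nm emission intensity and signal-to-noise per printed compound spot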
[1] = probe aXIP binding to arrayed compounds – biochemical, NeuroSMM set, 635/667 nm fluorescence, primary screen (AID 1119); conditions: small-molecule microarray, higher = more signal, called active from +8 up or from −8 down;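 note: probe is the protein aXip251-270 applied at 1 µg/mL to compound-printed slides; binding of probe to printed compounds measured as 667 nm fluorescence plus signal to noise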
[2] = probe aNOTCH3 binding on compound microarray – biochemical, small-molecule microarray, 635/667 nm fluorescence, primary screen (AID 1120); conditions: higher = more signal;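 note: probe is a biotin-tagged antibody raised against NOTCH3 rather than NOTCH3 protein; score merges spot fluorescence near 667 nm with spot signal to noise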
[3] = probe aNOTCH2 binding on compound microarray – biochemical, small-molecule microarray, 635/667 nm fluorescence, primary screen (AID 1121); conditions: higher = more signal;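 note: score merges feature fluorescence read at 667 nm with its signal to noise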
[4] = molecular target: Carbonic anhydrase 2 (Homo sapiens) (UniProt P00918); test: compounds binding carbonic anhydrase 2 – biochemical, small-molecule microarray, Alexa647-labelled CAII, profiling panel (AID 1122); conditions: CAII-A647 binding fluorescence, higher = more signal
[5] = COS7 lysate on small-molecule microarray, probe aHis, 635 nm (AID 1123); conditions: COS7 cell lysate, fluorescence, higher = more signal;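 note: z-score combines 667nm fluorescence intensity with signal-to-noise per printed compound spot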
[6] = probe aLAP1 signal on lysate-treated microarray – cell lysate, small-molecule microarray, COS7 lysate, primary screen (AID 1124); conditions: probe aLAP1, fluorescence, higher = more signal;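 note: lysate comes from COS7 cells expressing LAP1 and is applied at 0.3 µg/mL; score merges spot fluorescence near 667 nm with signal-to-noise over triplicate slides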
Sam68 (KHDRBS1) = test: compounds binding KHDRBS1 protein – biochemical, small-molecule microarray, 635 nm fluorescence, primary screen (AID 1125); conditions: higher = more signal;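 note: score merges 667 nm channel intensity with signal to noise over triplicate slides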
[7] = tested on: Chordin-like protein 2 (CHRDL2); test: compounds binding chordin-like 2 – biochemical, small-molecule microarray, 635 nm fluorescence, primary screen (AID 1126); conditions: fluorescence 635 nm, higher = more signal;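 note: printed compound slides probed with Chrdl2 protein at 4 µg/mL for 1 h at 4 C; score merges 667 nm emission intensity with signal to noise over three replicate slides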
[8] = molecular target: Concanavalin-A (Canavalia ensiformis) (UniProt P02866); test: compounds binding concanavalin A lectin – biochemical, small-molecule microarray, Alexa647 label, 635 nm, artefact control for SMM control protein annotation, primary screen (AID 1127); conditions: ConA-A647 binding fluorescence, higher = more signal;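 note: z combines 667 nm emission intensity with signal-to-noise across three replicate slides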
Concanavalin-A (Canavalia ensiformis), sequence (P02866 whole entry, looked up): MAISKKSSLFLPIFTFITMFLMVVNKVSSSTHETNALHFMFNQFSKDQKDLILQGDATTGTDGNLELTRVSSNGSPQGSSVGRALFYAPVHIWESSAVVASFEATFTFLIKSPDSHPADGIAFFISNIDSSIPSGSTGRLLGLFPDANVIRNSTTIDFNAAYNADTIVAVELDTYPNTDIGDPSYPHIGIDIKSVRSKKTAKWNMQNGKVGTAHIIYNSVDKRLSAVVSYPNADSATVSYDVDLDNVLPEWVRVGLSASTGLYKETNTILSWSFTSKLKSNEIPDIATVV

Albumin (Bos taurus), sequence (P02769 whole entry, looked up): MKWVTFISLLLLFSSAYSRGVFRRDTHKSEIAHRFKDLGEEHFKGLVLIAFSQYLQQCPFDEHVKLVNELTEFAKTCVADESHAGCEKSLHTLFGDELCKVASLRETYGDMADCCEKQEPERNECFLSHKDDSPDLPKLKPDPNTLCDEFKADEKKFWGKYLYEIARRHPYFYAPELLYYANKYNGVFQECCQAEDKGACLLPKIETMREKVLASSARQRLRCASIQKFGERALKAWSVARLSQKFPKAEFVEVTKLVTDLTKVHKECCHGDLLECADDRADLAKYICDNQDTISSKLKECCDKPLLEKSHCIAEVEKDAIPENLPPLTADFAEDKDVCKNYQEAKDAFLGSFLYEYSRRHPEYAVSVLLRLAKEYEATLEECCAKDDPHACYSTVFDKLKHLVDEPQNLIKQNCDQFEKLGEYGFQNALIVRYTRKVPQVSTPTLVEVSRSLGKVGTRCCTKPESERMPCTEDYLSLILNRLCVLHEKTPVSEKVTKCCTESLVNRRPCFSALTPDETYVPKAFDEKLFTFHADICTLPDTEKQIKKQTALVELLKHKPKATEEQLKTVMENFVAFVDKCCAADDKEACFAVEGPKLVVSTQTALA

| Compound | composite z-score (Albumin (Bos taurus)) | composite Z-score [1] | composite z-score [2] | composite z-score [3] | composite z-score [4] | composite z-score [5] | composite z-score [6] | composite z-score (Sam68 (KHDRBS1)) | composite z-score [7] | composite z-score [8] |
| --- | --- | --- | --- | --- | --- | --- | --- | --- | --- | --- |
| COc1ccc([Si](C)(C)[C@@H]2[C@@H](CCO)O[C@]3(C(=O)N(Cc4cccc(N(C=O)c5ccccc5)c4)c4ccccc43)[C@H]2C)cc1 | 0.492 | 0.492 (inactive) | -0.0328 | -0.0876 | 0.457 | 0.46 | -0.206 | 1.32 | -0.179 | 1.1 |
| CCCNC(=O)[C@@]1(C)c2ccccc2C(=O)N(C(C)C)[C@H]1c1ccc(CO)cc1 | -0.598 | -0.305 (inactive) | -0.136 | -0.102 | 0.673 | 1.63 | 0.65 | -0.347 | -0.95 | -1.15 |
| CCOC(=O)C[C@H]1[C@H](OC(=O)c2ccccc2-c2ccccc2)[C@@H](NC(=O)c2ccc(-c3ccccc3)cc2)c2cc(OCCCO)ccc2N1C(=O)c1ccccc1 | 0.822 | 0.148 (inactive) | 0.0456 | -0.11 | 0.222 | 0.961 | -0.133 | 1.23 | 0.225 | 0.534 |
| COc1ccc(C(=O)Nc2cccc(CN3C(=O)[C@@]4(O[C@@H](CC(=O)N5Cc6ccccc6C[C@H]5CO)[C@H]([Si](C)(C)c5ccc(OC)cc5)[C@H]4C)c4ccccc43)c2)cc1 | -1.04 | 0.008 (inactive) | 0.127 | -0.14 | 0.576 | 1.15 | -0.0148 | 1.04 | 1.38 | 1.08 |
| CC(c1ccccc1)C(O)C1C=CC2C(=O)N(c3ccccc3)C(=O)C2N1Nc1ccccc1F (stereo not given) | 0.687 | 0.0197 (inactive) | 0.0522 | -0.0483 | 0.697 | 2.21 | 0.504 | 1.17 | -0.474 | 0.77 |
| [N-]=[N+]=NCc1ccccc1C[C@]1(C(=O)NCC(O)CO)COC(c2ccc(OCCCO)cc2)=N1 (stereo not given in full) | 1.03 | 0.621 (inactive) | 0.0566 | 0.446 | 0.8 | 3.3 | 1.38 | 1.12 | -1.37 | 0.954 |
| CCCC[C@H]1C[C@@H]1[C@@H]1N(P(=O)(c2ccccc2)c2ccccc2)[C@](CO)(c2ccccc2)CC12CC2 | 0.914 | -0.0435 (inactive) | 0.112 | 0.281 | 0.285 | 2.17 | -0.384 | 0.255 | -1.39 | 0.558 |
| COCCOC(=O)N1C(=O)[C@@]2(c3cc(C#CCCO)ccc31)[C@H](C(=O)NC[C@H](O)c1ccccc1)[C@H]1C(=O)O[C@H](c3ccccc3)[C@H](c3ccccc3)N1[C@@H]2c1ccc(OCCO)cc1 | 0.536 | 0.192 (inactive) | 0.264 | -0.155 | 0.581 | 1.72 | 0.684 | 1.3 | 0.534 | 1.13 |
| C=CCC(OC(C)=O)[C@@H]1[C@@H](N(Cc2cc3ccccc3o2)C(=O)c2cccc3ccccc23)c2cc(OCCCO)ccc2N1C(=O)Cc1ccc(OC)cc1 (stereo not given in full) | -0.131 | 0.495 (inactive) | 0.0602 | -0.0937 | 0.327 | 0.497 | -0.0685 | -0.0427 | 0.364 | -0.162 |
| CO[C@H]1O[C@H](CO)[C@@H](OC(=O)Nc2cccc(F)c2)[C@H](OC(=O)Nc2ccccc2-c2ccccc2)[C@@H]1OC(=O)Nc1ccccc1-c1ccccc1 | 0.914 | -0.116 (inactive) | 0.0479 | -0.0041 | 0.385 | 2.56 | 1 | 1.3 | -0.262 | 1.23 |
| C=C(CCCC)C(=O)CC[C@H](OC(C)=O)c1ccc(CO)o1 | -0.471 | 0.304 (inactive) | 0.0701 | -0.117 | 0.637 | 0.136 | 0.164 | 0.865 | -0.149 | -0.0156 |
| COc1ccccc1CN1C(=O)c2ccccc2[C@](Cc2ccccc2I)(C(=O)NCc2ccccc2)[C@@H]1c1ccc(CO)cc1 | 0.717 | 0.265 (inactive) | -0.0682 | -0.0211 | 0.345 | 1.77 | 0.729 | 0.505 | -0.748 | -0.0126 |
| C=CCOC(=O)[C@H]1[C@@H]2C(=O)O[C@@H](c3ccccc3)[C@@H](c3ccccc3)N2[C@@H](c2ccc(OCCOC(=O)[C@@H]3C[C@@H]4C(=O)NCC(=O)N4[C@@H]3c3ccc(O)cc3)cc2)[C@]12C(=O)Nc1ccc(I)cc12 | 0.733 | 1.05 (inactive) | 0.0435 | -0.0583 | 0.647 | 1.71 | 0.888 | 1.3 | 1.09 | 1.14 |
| COC(=O)[C@@]1(Cc2ccccc2)[C@H]2c3cc(C(=O)N(C)C)n(Cc4cc(F)c(F)c(F)c4)c3C[C@H]2CN1C(=O)c1ccccc1 | 1.04 | -0.389 (inactive) | 0.692 | 0.289 | 0.656 | 2.8 | 0.525 | 1.32 | -0.801 | 0.953 |
| C=CC[C@@]1(C(=O)NCCN2CCOCC2)N=C(c2ccc(OCCCO)cc2)O[C@@H]1c1ccccc1CN=[N+]=[N-] | 0.831 | -0.0095 (inactive) | -0.434 | -0.397 | 0.556 | 2.9 | 0.895 | 1.2 | 0.055 | 0.85 |
| C=CCN1C(=O)[C@]2(Cc3ccccc31)N=C(c1ccc(OCCCO)cc1)O[C@@H]2c1ccccc1 | -0.171 | 2.13 (inactive) | 0.0562 | 0.121 | 0.253 | 2.37 | 0.339 | 0.965 | 0.569 | 1.08 |
| CC(C)CNC(=O)[C@@]1(C)c2ccccc2C(=O)N(C(C)C)[C@H]1c1ccc(CO)cc1 | -1.44 | -0.0662 (inactive) | -0.146 | -0.132 | 0.903 | -0.445 | -0.121 | -1.06 | -1.02 | -2 |
| Cc1cc(C)c(C(O)C2C=CC3C(=O)NC(=O)C3N2Nc2ccccn2)c(C)c1 (stereo not given) | 0.63 | -0.0521 (inactive) | 0.148 | 0.139 | 0.422 | 1.09 | 0.751 | 0.785 | -0.907 | 0.049 |
| COc1cc(CO)cc(I)c1O[C@H]1C=C(C(=O)NCCO)C[C@@H](N(CCc2cccc(F)c2)C(=O)CCC2CCCC2)[C@@H]1O | -0.526 | 0.687 (inactive) | 0.13 | -0.0596 | 0.117 | 1.29 | 1.88 | 1.3 | 1.32 | 0.444 |
| O=C1[C@H]2C=C(Br)[C@H](C[C@@H]2OCCOCCO)[C@@]12CO2 | -0.335 | -0.0482 (inactive) | -0.105 | -0.0418 | -0.122 | -0.146 | 0.669 | 0.421 | 0.169 | 0.393 |
| CN(C)CCCCCCNC(=O)[C@@H]1C[C@@H]2C(=O)N[C@@H](Cc3ccccc3)C(=O)N2[C@@H]1c1cccc(OCCO)c1 | -0.0152 | 0.816 (inactive) | 0.0715 | -0.0793 | 0.784 | 2.51 | 0.142 | 1.31 | 0.711 | 1.11 |
| C=C[C@H](OC)[C@@H](OC(=O)Nc1ccc(SC)cc1)c1ccc(OCCO)cc1 | 0.383 | 0.651 (inactive) | -0.15 | -0.0956 | 0.503 | 1.45 | 0.503 | 0.904 | 0.0669 | 0.713 |
| COCC1=C([C@H](O)CCc2ccccc2)[C@H](CO)[C@@H]2C(=O)N(Cc3ccccc3)C(=O)[C@@H]2C1 | -0.103 | 0.0653 (inactive) | -0.0456 | -0.129 | -0.0186 | 0.0949 | -0.102 | -0.0322 | 0.422 | 0.0998 |
| COc1ccc([Si](C)(C)[C@@H]2[C@@H](CCn3cc([C@H](O)c4ccccc4)nn3)O[C@]3(C(=O)N(C)c4ccccc43)[C@H]2C)cc1 | 0.718 | 0.19 (inactive) | -0.175 | -0.19 | 0.494 | 0.613 | 0.0014 | 0.302 | -0.13 | 0.44 |
| CN(C)CCCC[C@@H]1NC(=O)[C@@H]2C[C@H](C(=O)NCc3ccc(F)cc3)[C@H](c3cccc(OCCO)c3)N2C1=O | -0.202 | -0.398 (inactive) | -0.0311 | -0.0598 | 0.569 | 2 | 0.776 | 1.05 | 0.991 | 1.11 |
| CCCCN1CC=CC23O[C@@H]4C=CCCOC(=O)C4[C@H]2C(=O)N(CCCO)[C@@H]3C1=O (stereo not given in full) | -1.13 | -0.941 (inactive) | -0.189 | -0.155 | 0.488 | -0.673 | -0.469 | -0.905 | -0.304 | -1.59 |
| C[N+](C)(C)CCCC[C@@H]1NC(=O)[C@@H]2C[C@H](C(=O)NCCCCCCNC(=O)CS)[C@H](c3cccc(OCCO)c3)N2C1=O | -0.658 | 0.802 (inactive) | -0.0984 | -0.174 | 0.332 | 1.04 | 0.264 | 0.129 | 0.393 | -0.258 |
